Experimental data: PubChem BioAssay (NCI)
The panel holds about 79,000 compounds, 15% with a hit somewhere; the sample as a whole holds those more often. The source made the active and inactive calls. No stated cut-off is given here; in the data, active means growth inhibition above about 70%; inactive means the rest.

What was measured:
[1] = NCI Yeast Anticancer Drug Screen. Data for the sgs1 strain (AID 173);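 further: 0% = growth of vehicle-only control cultures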; conditions: S. cerevisiae sgs1 mutant, active compounds read high
How it was run: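 Screen format: yeast with repair or checkpoint alterations, compound exposure, growth read relative to vehicle.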

[2] = NCI Yeast Anticancer Drug Screen. Data for the mlh1 rad18 strain (AID 175); conditions: S. cerevisiae mlh1 rad18 strain growth inhibition, active compounds read high
How it was run: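 Vehicle-treated cultures served as the reference for growth inhibition in a yeast strain carrying DNA damage repair alterations exposed to each compound.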

[3] = NCI Yeast Anticancer Drug Screen. Data for the rad18 strain (AID 177); conditions: S. cerevisiae rad18 mutant growth inhibition, active compounds read high
How it was run: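 Test articles were incubated with altered yeast defective in DNA damage repair. Results are given as inhibition of growth versus vehicle.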

[4] = NCI Yeast Anticancer Drug Screen. Data for the rad52 strain (AID 147);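 further: 0% = growth of vehicle-treated control cultures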; conditions: S. cerevisiae rad52 mutant growth inhibition, active compounds read high
How it was run: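 Vehicle-treated cultures served as the reference for growth inhibition of compound-exposed yeast bearing a DNA repair mutation.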

[5] = NCI Yeast Anticancer Drug Screen. Data for the rad50EPP+ strain (AID 151);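 further: 0% = growth of vehicle-treated control cultures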; conditions: S. cerevisiae rad50 mutant strain, active compounds read high
How it was run: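 In this screen, rad50EPP+ yeast were exposed to compounds. Growth inhibition was scored against vehicle-treated controls.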

[6] = NCI Yeast Anticancer Drug Screen. Data for the rad50 strain (AID 155);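 further: 0% = growth of vehicle-only cultures of the same strain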; conditions: S. cerevisiae rad50 strain growth inhibition, active compounds read high
How it was run: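 Readout: growth inhibition relative to vehicle-treated cultures. Compound exposure was carried out in a genetically defined yeast strain deficient in DNA damage repair.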

[7] = NCI Yeast Anticancer Drug Screen. Data for the mec2-1 strain (AID 157); conditions: S. cerevisiae mec2-1 strain, active compounds read high
How it was run: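 Vehicle-treated cultures served as reference for growth inhibition of compound-exposed mec2-1 yeast.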

[8] = NCI Yeast Anticancer Drug Screen. Data for the rad14 strain (AID 159);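 further: 0% = growth of vehicle-treated control cultures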; conditions: S. cerevisiae rad14 strain growth inhibition, active compounds read high
How it was run: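 Growth inhibition vs vehicle controls; genetically altered yeast strain (DNA damage repair defect) treated with test compounds.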

[9] = NCI Yeast Anticancer Drug Screen. Data for the sgs1 mgt1 strain (AID 161);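 further: 0% = growth of cultures given vehicle only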; conditions: S. cerevisiae sgs1 mgt1 strain, active compounds read high
How it was run: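 Inhibition of yeast growth, normalised to vehicle-treated controls, is reported for a strain bearing genetic alterations in DNA damage repair.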

[10] = NCI Yeast Anticancer Drug Screen. Data for the CLN2oe strain (AID 163);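 further: 0% = growth of vehicle-only control cultures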; conditions: S. cerevisiae CLN2oe strain, active compounds read high
How it was run: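 Inhibition relative to vehicle-treated yeast is reported. Cells: strain with genetic alteration in cell-cycle control, grown with compound.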

[11] = NCI Yeast Anticancer Drug Screen. Data for the cln2 rad14 strain (AID 165);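 further: 0% = growth equal to vehicle treated cultures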; conditions: S. cerevisiae cln2 rad14 strain, active compounds read high
How it was run: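 Each compound was tested on cln2 rad14 yeast. Inhibition of growth was calculated against vehicle-exposed controls.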

[12] = NCI Yeast Anticancer Drug Screen. Data for the bub3 strain (AID 167); conditions: S. cerevisiae bub3 mutant strain, active compounds read high
How it was run: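 Readout: yeast growth inhibition, expressed relative to vehicle-only wells. The test organism is a mutant strain from a panel with lesions in DNA repair or checkpoint genes.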

[13] = NCI Yeast Anticancer Drug Screen. Data for the wt2 strain (AID 169);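 further: 0% = growth of vehicle-treated yeast cultures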; conditions: S. cerevisiae wt2 strain growth inhibition, active compounds read high
How it was run: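 Inhibition of yeast growth was determined after compound treatment, normalised to controls receiving only vehicle.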

[14] = NCI Yeast Anticancer Drug Screen. Data for the mlh1 strain (AID 171);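 further: 0% = growth of vehicle-treated control cultures of the same strain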; conditions: S. cerevisiae mlh1 strain growth inhibition, active compounds read high
How it was run: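 Vehicle-normalised growth inhibition of a repair- or checkpoint-altered yeast strain following compound treatment.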

[15] = NCI Yeast Anticancer Drug Screen. Data for the mgt1 strain (AID 153); conditions: S. cerevisiae mgt1 mutant growth inhibition, active compounds read high
How it was run: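 mgt1 strain exposed; growth vs vehicle control recorded as inhibition.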

[16] = at 5.0 µM (retest, dose inferred, filed as 0.5)
[17] = at 50.0 µM (retest, dose inferred, filed as 5.0)

Measured: growth inhibition

CC[C@](O)(C(=O)O)c1cc2n(c(=O)c1CO)Cc1cc3ccccc3nc1-2
active: [1]; at 11.0 µM 92% | [1]; at 33.0 µM 95% | [1]; at 100.0 µM 97% | [2]; [16] 83% | [2]; [17] 97% | [2]; at 50.0 µM 96.5% | [3]; at 11.0 µM 82% | [3]; at 33.0 µM 93% | [3]; at 100.0 µM 96%
inactive: [1]; at 1.2 µM 17% | [1]; at 3.7 µM 64% | [3]; at 1.2 µM 4% | [3]; at 3.7 µM 29%

C=CC[N+]12CN3CN(CN(C3)C1)C2
active: [7]; [17] 70% | [7]; at 100.0 µM 98% | [9]; [17] 98% | [10]; at 100.0 µM 70% | [11]; [17] 96% | [12]; at 33.0 µM 75% | [12]; [17] 97% | [12]; at 100.0 µM 94% | [14]; at 100.0 µM 74%
inactive: [4]; at 1.2 µM -8% | [4]; at 3.7 µM 5% | [4]; at 11.0 µM -11% | [4]; at 33.0 µM -5% | [4]; at 100.0 µM 29% | [5]; at 1.2 µM 7% | [5]; at 3.7 µM 2% | [5]; at 11.0 µM -31% | [5]; at 33.0 µM 16% | [5]; at 100.0 µM 68% | [6]; at 1.2 µM 8% | [6]; at 3.7 µM -1% | [6]; [16] 38% | [6]; at 11.0 µM -21% | [6]; at 33.0 µM -3% | [6]; [17] 65% | [6]; at 50.0 µM 29.8% | [6]; at 100.0 µM 32% | [7]; at 1.2 µM -12% | [7]; at 3.7 µM -24% | [7]; [16] 43% | [7]; at 11.0 µM -31% | [7]; at 33.0 µM 45% | [7]; at 50.0 µM 20.6% | [8]; at 1.2 µM -35% | [8]; at 3.7 µM -34% | [8]; at 11.0 µM -31% | [8]; at 33.0 µM -16% | [8]; at 100.0 µM 31% | [9]; [16] -2% | [9]; at 50.0 µM 59.8% | [10]; at 1.2 µM -24% | [10]; at 3.7 µM -32% | [10]; at 11.0 µM -17% | [10]; at 33.0 µM -9% | [11]; [16] 67% | [11]; at 50.0 µM 7.55% | [12]; at 1.2 µM -1% | [12]; at 3.7 µM 12% | [12]; [16] 20% | [12]; at 11.0 µM 12% | [12]; at 50.0 µM 2.1% | [13]; at 1.2 µM -49% | [13]; at 3.7 µM -52% | [13]; at 11.0 µM -52% | [13]; at 33.0 µM -28% | [13]; at 100.0 µM 23% | [14]; at 1.2 µM -25% | [14]; at 3.7 µM -22% | [14]; at 11.0 µM -23% | [14]; at 33.0 µM 13% | [1]; at 1.2 µM -20% | [1]; at 3.7 µM -17% | [1]; at 11.0 µM -21% | [1]; at 33.0 µM -4% | [1]; at 100.0 µM 43% | [2]; [16] 38% | [2]; [17] 52% | [2]; at 50.0 µM 10.2% | [3]; at 1.2 µM 18% | [3]; at 3.7 µM 19% | [3]; at 11.0 µM -13% | [3]; at 33.0 µM 13% | [3]; at 100.0 µM 12%

O=P(CCCCP(=O)(c1ccccc1)c1ccccc1)(c1ccccc1)c1ccccc1.[Cl][Sn]([Cl])([c]1ccccc1)[c]1ccccc1
active: [4]; at 11.0 µM 74% | [4]; at 33.0 µM 96% | [4]; at 100.0 µM 97% | [15]; at 11.0 µM 74% | [15]; at 33.0 µM 96% | [15]; at 100.0 µM 97% | [6]; at 11.0 µM 82% | [6]; at 33.0 µM 97% | [6]; [17] 98% | [6]; at 50.0 µM 85.7% | [6]; at 100.0 µM 97% | [7]; at 11.0 µM 70% | [7]; at 33.0 µM 95% | [7]; [17] 98% | [7]; at 50.0 µM 87.8% | [7]; at 100.0 µM 96% | [8]; at 11.0 µM 78% | [8]; at 33.0 µM 94% | [8]; at 100.0 µM 96% | [9]; [16] 83% | [9]; [17] 98% | [9]; at 50.0 µM 87.3% | [10]; at 33.0 µM 91% | [10]; at 100.0 µM 95% | [11]; [17] 97% | [11]; at 50.0 µM 81.8% | [12]; at 33.0 µM 93% | [12]; [17] 98% | [12]; at 50.0 µM 87.5% | [12]; at 100.0 µM 96% | [13]; at 33.0 µM 92% | [13]; at 100.0 µM 96% | [14]; at 11.0 µM 80% | [14]; at 33.0 µM 96% | [14]; at 100.0 µM 97% | [1]; at 33.0 µM 96% | [1]; at 100.0 µM 97% | [2]; [16] 84% | [2]; [17] 96% | [2]; at 50.0 µM 89.5% | [3]; at 11.0 µM 82% | [3]; at 33.0 µM 95% | [3]; at 100.0 µM 96%
inactive: [4]; at 1.2 µM -4% | [4]; at 3.7 µM 26% | [5]; at 1.2 µM 8% | [5]; at 3.7 µM -1% | [5]; at 11.0 µM 2% | [5]; at 33.0 µM 14% | [5]; at 100.0 µM 15% | [15]; at 1.2 µM 13% | [15]; at 3.7 µM 24% | [6]; at 1.2 µM 26% | [6]; at 3.7 µM 24% | [6]; [16] 66% | [7]; at 1.2 µM 11% | [7]; at 3.7 µM 22% | [7]; [16] 48% | [8]; at 1.2 µM 4% | [8]; at 3.7 µM 16% | [10]; at 1.2 µM -16% | [10]; at 3.7 µM -27% | [10]; at 11.0 µM 15% | [11]; [16] 15% | [12]; at 1.2 µM 7% | [12]; at 3.7 µM -3% | [12]; [16] 67% | [12]; at 11.0 µM 50% | [13]; at 1.2 µM -51% | [13]; at 3.7 µM -35% | [13]; at 11.0 µM 43% | [14]; at 1.2 µM 3% | [14]; at 3.7 µM 9% | [1]; at 1.2 µM 0% | [1]; at 3.7 µM 15% | [1]; at 11.0 µM 68% | [3]; at 1.2 µM 3% | [3]; at 3.7 µM 16%
